Laboratory results published in the supplement of paper PMC10849652.
Of roughly 7,900 targets only a part is listed; those with a hit were picked by preference. About 0.6% of all pairs of compound and target were hits.

Compound: CN1CCN(CCOc2cc(OC3CCOCC3)c3c(Nc4c(Cl)ccc5c4OCO5)ncnc3c2)CC1 [saracatinib]
Assay: log2 fold change, soluble protein after heating vs DMSO (PISA); higher = thermal stabilisation; K562 cells, 10 uM, 30 min; active = over 0.2 and 3.5 SD of the protein, either way, in both replicates (recomputed)
Summary of the method: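 K562 cells at 2×10^6 cells/mL were treated with 10 μM compound for 30 min. Aliquots were heated for 3 min across 48°C-58°C, pooled, and extracted in PBS with 0.5% NP-40 at 4°C; soluble protein was the supernatant after 21,000xg for 90 min. Soluble protein was quantified by TMTpro 16plex LC-MS/MS with channel sums equalised, and reported as log2 fold change in thermal stability against DMSO controls, with values from duplicates.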

Chain of UniProt P08579 (P08579 whole entry, looked up): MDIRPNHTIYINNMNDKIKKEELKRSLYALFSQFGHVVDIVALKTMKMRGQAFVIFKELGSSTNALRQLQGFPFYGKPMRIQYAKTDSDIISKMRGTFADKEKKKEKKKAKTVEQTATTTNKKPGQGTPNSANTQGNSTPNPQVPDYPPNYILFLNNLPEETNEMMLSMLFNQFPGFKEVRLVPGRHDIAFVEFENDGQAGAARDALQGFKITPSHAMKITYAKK
Chain of UniProt P30626 (P30626 whole entry, looked up): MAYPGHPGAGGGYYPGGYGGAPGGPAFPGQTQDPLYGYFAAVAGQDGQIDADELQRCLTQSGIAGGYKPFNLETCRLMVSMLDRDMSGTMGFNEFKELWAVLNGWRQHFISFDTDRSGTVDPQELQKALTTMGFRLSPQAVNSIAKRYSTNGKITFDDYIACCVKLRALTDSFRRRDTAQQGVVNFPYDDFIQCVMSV
Chain of UniProt P36897 (P36897 whole entry, looked up): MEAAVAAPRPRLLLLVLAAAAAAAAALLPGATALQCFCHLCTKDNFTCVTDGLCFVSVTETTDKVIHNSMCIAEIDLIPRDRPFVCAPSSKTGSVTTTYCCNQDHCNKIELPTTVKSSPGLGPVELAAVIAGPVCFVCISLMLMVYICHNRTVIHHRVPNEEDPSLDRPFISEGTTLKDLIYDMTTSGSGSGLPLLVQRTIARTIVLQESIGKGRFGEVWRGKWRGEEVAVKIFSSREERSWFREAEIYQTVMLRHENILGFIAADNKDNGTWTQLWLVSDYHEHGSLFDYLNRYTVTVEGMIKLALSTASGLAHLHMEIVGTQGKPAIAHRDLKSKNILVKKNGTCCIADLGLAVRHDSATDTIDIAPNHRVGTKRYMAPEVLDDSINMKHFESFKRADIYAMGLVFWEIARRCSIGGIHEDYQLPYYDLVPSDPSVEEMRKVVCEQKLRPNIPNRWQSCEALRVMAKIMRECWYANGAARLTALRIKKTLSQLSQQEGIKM
Chain of UniProt P23497 (P23497 whole entry, looked up): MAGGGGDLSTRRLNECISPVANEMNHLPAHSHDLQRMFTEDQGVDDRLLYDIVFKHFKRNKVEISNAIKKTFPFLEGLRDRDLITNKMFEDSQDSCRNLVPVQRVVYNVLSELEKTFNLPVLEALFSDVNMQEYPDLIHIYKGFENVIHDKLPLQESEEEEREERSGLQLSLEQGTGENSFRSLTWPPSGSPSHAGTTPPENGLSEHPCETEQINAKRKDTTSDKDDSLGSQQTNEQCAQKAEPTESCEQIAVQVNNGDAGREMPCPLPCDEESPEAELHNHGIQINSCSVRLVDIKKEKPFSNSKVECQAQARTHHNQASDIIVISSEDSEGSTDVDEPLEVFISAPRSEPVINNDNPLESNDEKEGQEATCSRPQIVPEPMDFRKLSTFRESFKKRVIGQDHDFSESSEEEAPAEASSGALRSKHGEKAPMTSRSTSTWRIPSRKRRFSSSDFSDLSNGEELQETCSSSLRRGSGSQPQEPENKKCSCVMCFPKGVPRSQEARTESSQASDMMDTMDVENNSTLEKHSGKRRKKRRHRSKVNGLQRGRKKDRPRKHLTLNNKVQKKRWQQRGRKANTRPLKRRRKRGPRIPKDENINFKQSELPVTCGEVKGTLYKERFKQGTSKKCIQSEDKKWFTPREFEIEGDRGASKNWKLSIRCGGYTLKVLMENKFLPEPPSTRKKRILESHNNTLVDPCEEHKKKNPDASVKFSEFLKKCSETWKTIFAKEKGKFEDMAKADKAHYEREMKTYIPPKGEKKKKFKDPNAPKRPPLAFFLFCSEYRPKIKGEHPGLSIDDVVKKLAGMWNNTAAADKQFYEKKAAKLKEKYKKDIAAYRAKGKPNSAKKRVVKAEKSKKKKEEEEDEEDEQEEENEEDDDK
Chain of UniProt Q08170 (Q08170 whole entry, looked up): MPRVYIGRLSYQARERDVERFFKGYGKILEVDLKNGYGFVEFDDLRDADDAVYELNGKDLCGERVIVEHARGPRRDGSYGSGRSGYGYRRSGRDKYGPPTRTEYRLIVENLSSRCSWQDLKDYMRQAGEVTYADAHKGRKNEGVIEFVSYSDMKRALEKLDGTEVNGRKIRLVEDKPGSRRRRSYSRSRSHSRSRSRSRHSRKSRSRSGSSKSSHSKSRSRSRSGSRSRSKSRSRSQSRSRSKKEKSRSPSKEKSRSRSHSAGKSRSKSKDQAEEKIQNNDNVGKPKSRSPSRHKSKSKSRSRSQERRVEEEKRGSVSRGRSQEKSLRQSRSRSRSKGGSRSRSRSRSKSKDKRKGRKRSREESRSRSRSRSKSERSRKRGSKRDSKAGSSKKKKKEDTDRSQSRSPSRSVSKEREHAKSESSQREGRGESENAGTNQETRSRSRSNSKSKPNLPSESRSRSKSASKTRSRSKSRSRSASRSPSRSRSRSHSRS
Chain of UniProt Q96CQ1 (Q96CQ1 whole entry, looked up): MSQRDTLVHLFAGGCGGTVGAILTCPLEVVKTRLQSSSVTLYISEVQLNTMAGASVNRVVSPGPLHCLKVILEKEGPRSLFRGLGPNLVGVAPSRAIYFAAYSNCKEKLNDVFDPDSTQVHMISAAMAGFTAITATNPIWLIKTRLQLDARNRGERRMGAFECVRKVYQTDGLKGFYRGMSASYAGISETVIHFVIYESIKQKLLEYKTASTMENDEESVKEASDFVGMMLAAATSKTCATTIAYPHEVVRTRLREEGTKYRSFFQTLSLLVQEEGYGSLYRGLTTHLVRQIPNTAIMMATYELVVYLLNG
Chain of UniProt Q9BSF4 (Q9BSF4 whole entry, looked up): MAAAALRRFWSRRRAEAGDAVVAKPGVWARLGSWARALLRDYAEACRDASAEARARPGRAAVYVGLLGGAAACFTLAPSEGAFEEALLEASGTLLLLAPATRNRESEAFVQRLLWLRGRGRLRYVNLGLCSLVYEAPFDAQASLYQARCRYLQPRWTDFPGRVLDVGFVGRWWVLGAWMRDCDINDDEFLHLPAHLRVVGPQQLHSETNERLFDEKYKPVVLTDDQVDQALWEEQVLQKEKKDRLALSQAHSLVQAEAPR
Chain of UniProt Q9UNH7 (Q9UNH7 whole entry, looked up): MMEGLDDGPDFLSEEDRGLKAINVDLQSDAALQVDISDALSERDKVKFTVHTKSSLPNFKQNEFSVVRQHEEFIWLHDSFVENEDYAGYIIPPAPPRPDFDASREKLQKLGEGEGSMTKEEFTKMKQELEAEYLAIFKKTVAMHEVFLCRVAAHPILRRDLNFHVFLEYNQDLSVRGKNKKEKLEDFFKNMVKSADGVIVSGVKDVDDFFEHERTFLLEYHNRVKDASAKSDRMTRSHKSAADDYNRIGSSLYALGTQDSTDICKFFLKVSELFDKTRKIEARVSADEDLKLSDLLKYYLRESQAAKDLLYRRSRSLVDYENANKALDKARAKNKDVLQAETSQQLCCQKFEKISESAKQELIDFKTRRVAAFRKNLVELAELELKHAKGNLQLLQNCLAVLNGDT
Chain of UniProt Q9P289 (Q9P289 whole entry, looked up): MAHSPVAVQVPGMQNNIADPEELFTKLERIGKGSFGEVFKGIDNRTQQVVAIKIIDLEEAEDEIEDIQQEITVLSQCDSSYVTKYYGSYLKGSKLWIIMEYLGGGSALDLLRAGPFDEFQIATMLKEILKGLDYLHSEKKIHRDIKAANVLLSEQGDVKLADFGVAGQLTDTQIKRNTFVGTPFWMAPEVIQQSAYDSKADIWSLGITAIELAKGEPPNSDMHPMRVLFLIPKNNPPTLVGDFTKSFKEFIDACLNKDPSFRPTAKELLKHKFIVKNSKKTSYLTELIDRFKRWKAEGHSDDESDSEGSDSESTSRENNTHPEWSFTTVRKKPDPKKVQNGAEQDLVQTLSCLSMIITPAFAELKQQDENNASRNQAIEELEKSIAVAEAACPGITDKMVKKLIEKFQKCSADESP
Chain of UniProt Q92609 (Q92609 whole entry, looked up): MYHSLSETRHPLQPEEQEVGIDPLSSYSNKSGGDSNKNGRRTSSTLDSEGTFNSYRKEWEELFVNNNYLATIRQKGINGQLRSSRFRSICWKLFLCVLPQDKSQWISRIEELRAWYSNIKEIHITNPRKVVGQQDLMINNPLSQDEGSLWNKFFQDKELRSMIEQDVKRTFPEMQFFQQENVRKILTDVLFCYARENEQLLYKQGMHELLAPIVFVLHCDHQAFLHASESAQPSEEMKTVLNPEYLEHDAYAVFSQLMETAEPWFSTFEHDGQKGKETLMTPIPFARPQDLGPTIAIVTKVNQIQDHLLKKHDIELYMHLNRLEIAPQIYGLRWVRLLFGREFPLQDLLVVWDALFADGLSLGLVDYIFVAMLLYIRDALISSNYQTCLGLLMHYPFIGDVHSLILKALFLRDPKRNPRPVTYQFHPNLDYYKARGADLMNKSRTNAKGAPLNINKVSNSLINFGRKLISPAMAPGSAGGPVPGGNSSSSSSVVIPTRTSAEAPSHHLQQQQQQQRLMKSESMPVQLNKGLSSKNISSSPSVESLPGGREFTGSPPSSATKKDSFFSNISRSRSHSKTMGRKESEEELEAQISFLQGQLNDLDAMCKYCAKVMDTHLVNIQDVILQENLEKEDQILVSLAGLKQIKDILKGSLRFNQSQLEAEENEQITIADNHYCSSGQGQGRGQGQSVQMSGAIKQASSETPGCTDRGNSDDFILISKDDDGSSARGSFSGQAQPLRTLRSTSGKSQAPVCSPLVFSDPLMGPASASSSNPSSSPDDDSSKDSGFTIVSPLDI
Chain of UniProt Q86VD7 (Q86VD7 whole entry, looked up): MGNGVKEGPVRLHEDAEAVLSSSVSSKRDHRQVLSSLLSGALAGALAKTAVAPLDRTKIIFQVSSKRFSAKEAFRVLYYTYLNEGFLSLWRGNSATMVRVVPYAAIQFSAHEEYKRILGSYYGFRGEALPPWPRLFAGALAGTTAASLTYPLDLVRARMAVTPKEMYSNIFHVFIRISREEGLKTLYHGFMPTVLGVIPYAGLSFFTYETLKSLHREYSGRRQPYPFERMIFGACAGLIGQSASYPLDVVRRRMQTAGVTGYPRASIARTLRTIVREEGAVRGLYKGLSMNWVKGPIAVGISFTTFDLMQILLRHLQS
Chain of UniProt P63165 (P63165 whole entry, looked up): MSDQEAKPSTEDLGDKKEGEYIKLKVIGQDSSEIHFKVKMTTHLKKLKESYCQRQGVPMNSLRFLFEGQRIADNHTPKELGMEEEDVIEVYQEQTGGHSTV

Target | log2 fold change
TERF2IP (UniProt Q9NYB0) | 0.038 (inactive)
TGFBR1 isoform 2 (UniProt P36897) | 0.371 (active)
SLC25A39 (UniProt Q9BZJ4) | 0.107 (inactive)
SLC27A2 (UniProt O14975) | 0 (inactive)
STAT5B (UniProt P51692) | -0.231 (inactive)
TBC1D15 isoform 3 (UniProt Q8TC07) | -0.01 (inactive)
TELO2 (UniProt Q9Y4R8) | -0.05 (inactive)
SQSTM1 (UniProt Q13501) | -0.038 (inactive)
TBC1D5 isoform 2 (UniProt Q92609) | -0.033 (inactive)
SRI (UniProt P30626) | -0.034 (inactive)
STAT3 (UniProt P40763) | 0.025 (inactive)
SRPRA (UniProt P08240) | -0.001 (inactive)
TAOK1 (UniProt Q7L7X3) | 0.002 (inactive)
STK26 (UniProt Q9P289) | -0.027 (inactive)
STK4 (UniProt Q13043) | 0.006 (inactive)
STXBP2 isoform 3 (UniProt Q15833) | -0.138 (inactive)
SRPRB (UniProt Q9Y5M8) | -0.03 (inactive)
TIMM29 (UniProt Q9BSF4) | 0.054 (inactive)
SPG11 (UniProt Q96JI7) | -0.281 (inactive)

Target | log2 fold change
SLC25A36 (UniProt Q96CQ1) | 0.233 (inactive)
SLC25A42 (UniProt Q86VD7) | 0.105 (inactive)
TAMM41 isoform 3 (UniProt Q96BW9) | -0.009 (inactive)
SRSF4 (UniProt Q08170) | -0.065 (inactive)
SNRNP27 (UniProt Q8WVK2) | -0.071 (inactive)
TJP2 isoform 7 (UniProt Q9UDY2) | -0.074 (inactive)
STEAP3 isoform 2 (UniProt Q658P3) | -0.02 (inactive)
SP100 isoform 4 (UniProt P23497) | 0.058 (inactive)
SPG21 (UniProt Q9NZD8) | 0.007 (inactive)
TIMM44 (UniProt O43615) | -0.055 (inactive)
TBC1D23 (UniProt Q9NUY8) | -0.023 (inactive)
SPAG9 (UniProt O60271) | 0.014 (inactive)
SNRPB2 (UniProt P08579) | 0.079 (inactive)
SNX6 (UniProt Q9UNH7) | -0.018 (inactive)
STK25 (UniProt O00506) | -0.045 (inactive)
TJP1 (UniProt Q07157) | -0.049 (inactive)
STK11IP (UniProt Q8N1F8) | 0.001 (inactive)
SUMO1 (UniProt P63165) | -0.112 (inactive)
TM9SF2 (UniProt Q99805) | 0.038 (inactive)
